We go through 62 compounds from PMC4336329 (PLoS ONE, 2015).

Each structure is given as a SMILES string. Hit rate of the full screen: of about 310,000 compounds, about 14,000 (4.5%) showed an effect of 50% or more. Effects have a minus sign here. Many of the other results were omitted from the sample, so strong results are more common in it than they were.
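Note: peak tail current of the secondary pulse compared with the same well before compound.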

The target in this test is human ether-à-go-go-related gene (hERG) potassium channel (human, UniProt Q12809). Put plainly: primary screen, population patch clamp on CHO cells stably expressing hERG; higher = less effect of the substance.
Chain of human ether-à-go-go-related gene (hERG) potassium channel (Q12809 whole entry, looked up): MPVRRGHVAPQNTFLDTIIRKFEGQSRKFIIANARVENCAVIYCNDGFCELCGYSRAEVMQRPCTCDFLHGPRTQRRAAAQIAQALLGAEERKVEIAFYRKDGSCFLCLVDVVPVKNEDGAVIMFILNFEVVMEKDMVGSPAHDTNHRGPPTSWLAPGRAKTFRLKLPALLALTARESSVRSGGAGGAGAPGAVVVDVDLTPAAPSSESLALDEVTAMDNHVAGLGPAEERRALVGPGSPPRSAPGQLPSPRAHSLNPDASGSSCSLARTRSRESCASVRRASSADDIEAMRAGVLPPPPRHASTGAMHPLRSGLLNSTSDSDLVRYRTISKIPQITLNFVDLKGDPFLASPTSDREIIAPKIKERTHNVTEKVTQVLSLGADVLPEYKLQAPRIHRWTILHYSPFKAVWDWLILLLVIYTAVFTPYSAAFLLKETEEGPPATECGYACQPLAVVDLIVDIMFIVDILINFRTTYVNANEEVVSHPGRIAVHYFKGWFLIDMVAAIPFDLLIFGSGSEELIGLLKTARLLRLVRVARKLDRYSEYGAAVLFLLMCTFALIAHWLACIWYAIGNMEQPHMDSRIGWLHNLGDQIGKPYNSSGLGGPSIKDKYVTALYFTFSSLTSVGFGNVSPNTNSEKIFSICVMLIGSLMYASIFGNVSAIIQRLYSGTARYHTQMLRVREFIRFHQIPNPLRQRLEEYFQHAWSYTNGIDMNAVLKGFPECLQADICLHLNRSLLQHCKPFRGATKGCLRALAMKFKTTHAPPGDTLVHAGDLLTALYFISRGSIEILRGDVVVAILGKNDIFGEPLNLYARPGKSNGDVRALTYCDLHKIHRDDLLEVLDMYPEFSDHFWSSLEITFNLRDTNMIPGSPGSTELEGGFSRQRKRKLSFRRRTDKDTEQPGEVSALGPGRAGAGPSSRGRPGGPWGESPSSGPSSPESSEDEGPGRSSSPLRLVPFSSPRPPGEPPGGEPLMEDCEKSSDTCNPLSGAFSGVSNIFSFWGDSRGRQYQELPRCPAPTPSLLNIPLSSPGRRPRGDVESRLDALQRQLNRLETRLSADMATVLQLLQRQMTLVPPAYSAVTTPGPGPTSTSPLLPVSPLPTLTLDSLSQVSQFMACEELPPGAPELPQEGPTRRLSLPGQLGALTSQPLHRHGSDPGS
Regarding `CCN1CCN(C(=O)Cc2c(C)n(C(=O)c3ccc(Cl)cc3)c3ccc(OC)cc23)CC1.Cl`, the “hERG current change (%, negative = inhibition) at 10uM” value is reported as -38.6%. Regarding `CN(C)CCCN(C(=O)c1ccc(S(=O)(=O)N2CCc3ccccc3C2)cc1)c1nc2c(F)cc(F)cc2s1.Cl`, the “hERG current change (%, negative = inhibition) at 10uM” value was -15.2%. Consider `O=c1c2ccccc2ncn1-c1ccccc1[N+](=O)[O-]`, for which the “hERG current change (%, negative = inhibition) at 10uM” value was determined as 11.9%. For `CN(C1CCS(=O)(=O)C1)S(=O)(=O)c1cccs1` (centres unmarked) the value was -51.6%; for `O=C(/C=C/c1cc(Br)ccc1F)Nc1cccnc1`, 14.6%; for `CC(CN1CCC(O)CC1)c1ccccc1` (centres unmarked), 10.6%. For `CC(C)(C)C1CCC(C(=O)Nc2nccs2)CC1` (centres unmarked) the value was 9.99%. For `O=C1C2C3C=CC(C3)C2C(=O)N1c1cccc2ccccc12` (centres unmarked) the value was 18.7%. As for `CCOC(=O)c1cccc(P(=O)(C(C)(C)C)C(C)(C)C)c1`, the “hERG current change (%, negative = inhibition) at 10uM” value is reported as 17.1%. As to `CCOC(=O)CSc1nc2c(sc3ccccc32)c(=O)n1CCCN1CCOCC1`, the “hERG current change (%, negative = inhibition) at 10uM” value is -65.9%. Turning to `CN(C)CCCNS(=O)(=O)c1cc(Cl)c(Cl)cc1Cl`, the “hERG current change (%, negative = inhibition) at 10uM” value is recorded as -27.8%. For `CCn1nc(C)cc1C(=O)N1CCc2c([nH]c3ccccc23)C1c1cc(F)ccc1F` (centres unmarked) the value was -1.16%; for `O=C(NCc1ccccc1)C1CCCN(S(=O)(=O)c2ccc(-n3cnnn3)cc2)C1` (centres unmarked), 2.94%. For `CCCCN(CC)Cc1ccc(CNC(=O)Nc2ccc(Cl)cc2)o1` the value was -61.9%; for `COc1ccc(C(=O)NC2CC(C)(C)Cc3c2cnn3-c2ccccc2)c(OC)c1` (centres unmarked), -2.5%; for `O=C(NCCN1CCOCC1)c1ccc2c(c1)N(Cc1ccc(F)cc1)C(=O)c1ccccc1S2(=O)=O`, 0.647%. `COCC1CCN(C(=O)c2cc(COc3cncc(Cl)c3)on2)C1` (centres unmarked): the “hERG current change (%, negative = inhibition) at 10uM” value is reported as 5.09%. `COc1ccccc1-n1c(=O)oc2ccc(Cl)cc2c1=O`: the “hERG current change (%, negative = inhibition) at 10uM” value came to -7.54%. For `c1ccc(CNCCC(Cc2ccccc2)c2ccco2)cc1` (centres unmarked) the value was -54.8%; for `COc1ccccc1N1CCN(C(=O)c2ccc(S(=O)(=O)N3CCCCCC3)cc2)CC1`, -39.8%. For `CCCNc1c(NS(=O)(=O)c2ccc(Br)cc2)c(=O)oc2ccccc12` the value was -34.7%; for `CCN1CCc2c(sc(NC(=O)Cc3ccccc3)c2C(=O)OC)C1.Cl`, -51.5%. For `COc1ccccc1NC(=O)c1ccc(Br)c(S(=O)(=O)N2CCCC2)c1` the value was -2.36%; for `CCN(c1ccc(OC)cc1)S(=O)(=O)c1nnc(NC(=O)C2CCCCC2)s1`, 12.2%; for `O=[N+]([O-])c1ccc2c(c1)nc1n2CCSC1`, -19.2%. On to `OCCC1CN(Cc2ccccc2O)CCN1CCCc1ccccc1` (centres unmarked), for which the “hERG current change (%, negative = inhibition) at 10uM” value is given as -74.8%. For `NNC(=O)Cn1c(COc2ccc(Cl)cc2)nc2ccccc21` the value was -9.34%. For `O=C(c1cc(-c2cccnc2)nc2ccccc12)N1CCN(S(=O)(=O)c2cccs2)CC1` the value was -64.3%; for `CN1/C(=C\C=C(C#N)C#N)C(C)(C)c2ccccc21`, 11.5%. Regarding `CCCCn1c(CN2CCN(c3cccc(Cl)c3)CC2)nc2c1c(=O)[nH]c(=O)n2C`, the “hERG current change (%, negative = inhibition) at 10uM” value is recorded as 5.59%. With `Cc1ccccc1OCC(=O)Nc1cc(Cl)ccc1Oc1ccccc1`, the “hERG current change (%, negative = inhibition) at 10uM” value is 0.121%. For `CN(C)S(=O)(=O)c1cccc(NC(=O)CSc2nc3c(cc2C#N)C(=O)CC(C)(C)C3)c1` the value was -34.7%; for `Cc1nc(C(=O)NC2CCOCC2)sc1C1(C)CC(c2ccccc2)=NO1` (centres unmarked), -19.8%; for `COc1ccc(CN2C3CCCC2CC(NC(=O)Nc2ccccc2C)C3)cc1` (centres unmarked), -59%. For `CCOC(=O)CCN(Cc1ccccc1)S(=O)(=O)c1csc(C(N)=O)c1` the value was -22.4%. For `Br.CC(C)(C)C(=O)CN1C2=NCCCN2c2ccccc21` the value was -75.8%; for `Cc1cc(C)c(OCCCCNCc2ccccc2)c(Cl)c1.O=C(O)C(=O)O`, -68.5%. With `CC1=CN2CC(O)CN=C2C=C1.Cl` (centres unmarked), the “hERG current change (%, negative = inhibition) at 10uM” value came out at -1.57%.

On to `CCC(=O)Nc1ccc(NC(=O)c2cc3ccccc3o2)cc1`, for which the “hERG current change (%, negative = inhibition) at 10uM” value is given as -2.45%.

For `O=C(NCC(O)c1ccccc1)c1cccc(S(=O)(=O)N2CCOCC2)c1` (centres unmarked), the “hERG current change (%, negative = inhibition) at 10uM” value is -18.1%. For `COc1ccc(CCNCc2ccc(OCc3ccccc3)cc2)cc1`, the “hERG current change (%, negative = inhibition) at 10uM” value was -41.6%. Take `CCOc1ccccc1N1CC(C(=O)N2CCOCC2)CC1=O` (centres unmarked): the “hERG current change (%, negative = inhibition) at 10uM” value is given as 13.9%. Consider `CC(Nc1ncnc2ccccc12)c1ccccc1` (centres unmarked), for which the “hERG current change (%, negative = inhibition) at 10uM” value is 5.95%. As to `CCCCCCCCCCC[N+](C)(C)CC/C=C1/c2ccccc2Sc2ccc(Cl)cc21.[Br-]`, the “hERG current change (%, negative = inhibition) at 10uM” value was found to be -32.8%. For `Cc1ccc2oc(=O)n(CC(=O)O)c2c1` the value was 23.8%; for `Cc1cc(C)nc(SCc2nnc(SCc3ccc([N+](=O)[O-])cc3)n2Cc2ccco2)n1`, -80.6%.

Turning to `O=C(CCSc1ccc(F)cc1)Nc1ccc(-n2cnnn2)cc1`, the “hERG current change (%, negative = inhibition) at 10uM” value was -26.4%. For `O=C1[C@H]2[C@@H](C(=O)N1c1cccc3ccccc13)C1(C(=O)c3ccccc3C1=O)N1CCC[C@@H]21` the value was -69%; for `COc1ccc(Nc2nc(N3CCN(S(=O)(=O)N(C)C)CC3)nc3ccccc23)cc1`, -5.03%; for `CC1CC(C)CN(S(=O)(=O)N2CCCC(C(=O)NC(C)c3ccccc3)C2)C1` (centres unmarked), 3.1%. For `CC(=O)NCCNC(=O)c1cccc(NS(=O)(=O)c2ccc3c(c2)OCCO3)c1`, the “hERG current change (%, negative = inhibition) at 10uM” value worked out at -2.65%. For `COc1ccc(CCN(C)C(=O)c2ccc(COc3ccccc3)o2)cc1OC` the value was -3.91%; for `Cc1ccc(-n2cnc3c(sc4nccc(N(C)C)c43)c2=O)cc1`, -16.4%; for `N#Cc1cccc(Nc2c3c(nc4ccccc24)CCCC3)c1`, -74.8%. For `COc1ccc(CNCC(O)COc2cccc3c2OC(C)(C)C3)cc1.Cl` (centres unmarked) the value was -60.5%; for `Nc1nc(SCC(=O)NCCCN2CCOCC2)nc2sc3c(c12)CCC3`, -9.2%.

Turning to `c1ccc(Cn2nnc3cnccc32)cc1`, the “hERG current change (%, negative = inhibition) at 10uM” value amounted to 2.3%. For `O=C(c1ccccc1)N1CCN(C(=O)c2ccncc2)CC1` the value was 14.3%; for `COc1ccc(NC(=O)C2CCN(c3cnccn3)CC2)cc1OC`, 15.5%.

Regarding `O=C(COc1ccc([N+](=O)[O-])cc1)N1CCN(c2nnc(-c3ccccc3)c3ccccc23)CC1`, the “hERG current change (%, negative = inhibition) at 10uM” value is -66.5%. For `COc1ccccc1N1CCN(C(=O)CSc2nnc3c4ccccc4nc(Cc4ccccc4)n23)CC1` the value was -4.18%; for `Cc1ccc(S(=O)(=O)N2CCC(C(N)=O)CC2)cc1C(=O)NC1CCCCC1`, 18.9%.
